{"source": "the supplement of paper PMC4206461"}
{"tested_on": "Pseudomonas aeruginosa PA14 dppA1-A5 penta mutant + pBBR5.DppA1 (PA14_58350)", "assay": "respiration area under curve with compound as sole nitrogen source, 24 h (OmniLog AUC (arbitrary units)); higher = more respiration / better utilisation as nitrogen source, active = 2000 or more", "procedure": "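Biolog Phenotype MicroArray plates PM6-PM8: each di/tripeptide is the sole nitrogen source. Tetrazolium reduction was read in the OmniLog for 24 h at 37°C and summarised as area under the respiration curve (arbitrary units). Values below 2000 count as no respiration. Strain is the SBP penta mutant complemented with DppA1 on a plasmid under its native promoter. Lys/His/Cys peptides are excluded.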"}
{"smiles": "CC(C)C[C@H](NC(=O)[C@@H](N)C(C)C)C(=O)O", "note": "(plate: PM7)", "respiration area under curve": "7530 (active)"}
{"smiles": "N[C@@H](CO)C(=O)N1CCC[C@H]1C(=O)O", "note": "(plate: PM7)", "respiration area under curve": "12700 (active)"}
{"smiles": "CC(C)[C@H](NC(=O)[C@@H](N)CC(N)=O)C(=O)O", "note": "(plate: PM6)", "respiration area under curve": "5500 (active)"}
{"smiles": "C[C@H](N)C(=O)N1CCC[C@H]1C(=O)O", "note": "(plate: PM6)", "respiration area under curve": "10700 (active)"}
{"smiles": "C[C@H](N)C(=O)N[C@@H](CC(=O)O)C(=O)O", "note": "(plate: PM8)", "respiration area under curve": "9070 (active)"}
{"smiles": "CSCC[C@H](N)C(=O)N[C@@H](Cc1c[nH]c2ccccc12)C(=O)O", "note": "(plate: PM7)", "respiration area under curve": "2980 (active)"}
{"smiles": "O=C(O)[C@H](Cc1c[nH]c2ccccc12)NC(=O)[C@@H]1CCCN1", "note": "(plate: PM8)", "respiration area under curve": "1320 (inactive)"}
{"smiles": "CSCC[C@H](NC(=O)[C@H](C)N)C(=O)O", "note": "(plate: PM8)", "respiration area under curve": "6710 (active)"}
{"smiles": "NC(=O)C[C@H](NC(=O)[C@@H](N)CO)C(=O)O", "note": "(plate: PM8)", "respiration area under curve": "10900 (active)"}
{"smiles": "CSCC[C@H](NC(=O)[C@@H](N)CO)C(=O)O", "note": "(plate: PM7)", "respiration area under curve": "2590 (active)"}
{"smiles": "CC(C)[C@H](NC(=O)[C@@H](N)Cc1ccc(O)cc1)C(=O)O", "note": "(plate: PM8)", "respiration area under curve": "6630 (active)"}
{"smiles": "CC(C)[C@H](N)C(=O)N[C@@H](C)C(=O)O", "note": "(plate: PM8)", "respiration area under curve": "4740 (active)"}
{"smiles": "CC[C@H](C)[C@H](N)C(=O)N[C@H](C(=O)O)C(C)C", "note": "(plate: PM6)", "respiration area under curve": "2860 (active)"}
{"smiles": "CC(C)[C@H](N)C(=O)N[C@@H](Cc1ccc(O)cc1)C(=O)N[C@H](C(=O)O)C(C)C", "note": "(plate: PM8)", "respiration area under curve": "7350 (active)"}
{"smiles": "CC[C@H](C)[C@H](N)C(=O)N[C@H](C(=O)O)[C@@H](C)CC", "note": "(plate: PM6)", "respiration area under curve": "1010 (inactive)"}
{"smiles": "O=C(O)CC(NC(=O)C1CCCN1)C(=O)O", "note": "(stereo not given) (plate: PM7)", "respiration area under curve": "2970 (active)"}
{"smiles": "CC[C@H](C)[C@H](NC(=O)[C@@H]1CCCN1)C(=O)O", "note": "(plate: PM8)", "respiration area under curve": "4410 (active)"}
{"smiles": "CSCC[C@H](NC(=O)[C@@H](N)[C@@H](C)O)C(=O)O", "note": "(plate: PM7)", "respiration area under curve": "2920 (active)"}
{"smiles": "CC(C)[C@H](NC(=O)CN)C(=O)O", "note": "(plate: PM6)", "respiration area under curve": "1820 (inactive)"}
{"smiles": "CC(C)C[C@H](NC(=O)[C@@H](N)CO)C(=O)O", "note": "(plate: PM7)", "respiration area under curve": "6240 (active)"}
{"smiles": "C[C@H](NC(=O)[C@@H](N)CCC(=O)O)C(=O)O", "note": "(plate: PM8)", "respiration area under curve": "7690 (active)"}
{"smiles": "N[C@@H](Cc1ccccc1)C(=O)N[C@@H](CO)C(=O)O", "note": "(plate: PM7)", "respiration area under curve": "6540 (active)"}
{"smiles": "CC(C)[C@H](NC(=O)[C@@H](N)Cc1c[nH]c2ccccc12)C(=O)O", "note": "(plate: PM8)", "respiration area under curve": "1060 (inactive)"}
{"smiles": "CC[C@H](C)[C@H](N)C(=O)N[C@@H](CCC(N)=O)C(=O)O", "note": "(plate: PM6)", "respiration area under curve": "5000 (active)"}
{"smiles": "CC(NC(=O)C(N)CC(=O)O)C(=O)O", "note": "(stereo not given) (plate: PM8)", "respiration area under curve": "6890 (active)"}
{"smiles": "N[C@@H](CO)C(=O)N[C@@H](CC(=O)O)C(=O)O", "note": "(plate: PM8)", "respiration area under curve": "2890 (active)"}
{"smiles": "N[C@@H](CO)C(=O)N[C@@H](Cc1ccccc1)C(=O)O", "note": "(plate: PM7)", "respiration area under curve": "6220 (active)"}
{"smiles": "CCC(C)C(N)C(=O)NC(CC(N)=O)C(=O)O", "note": "(stereo not given) (plate: PM8)", "respiration area under curve": "7760 (active)"}
{"smiles": "CC[C@H](C)[C@H](N)C(=O)N[C@@H](CCCN=C(N)N)C(=O)O", "note": "(plate: PM6)", "respiration area under curve": "7890 (active)"}
{"smiles": "C[C@H](N)C(=O)N[C@@H](CC(N)=O)C(=O)O", "note": "(plate: PM6)", "respiration area under curve": "7840 (active)"}
{"smiles": "NCC(=O)N[C@@H](Cc1ccccc1)C(=O)N[C@@H](Cc1ccccc1)C(=O)O", "note": "(plate: PM8)", "respiration area under curve": "5190 (active)"}
{"smiles": "CSCC[C@H](N)C(=O)N[C@H](C(=O)O)[C@@H](C)O", "note": "(plate: PM8)", "respiration area under curve": "1950 (inactive)"}
{"smiles": "NC(=O)CC[C@H](NC(=O)[C@@H](N)CC(=O)O)C(=O)O", "note": "(plate: PM8)", "respiration area under curve": "7700 (active)"}
{"smiles": "C[C@H](N)C(=O)N[C@@H](CCCN=C(N)N)C(=O)O", "note": "(plate: PM6)", "respiration area under curve": "9300 (active)"}
{"smiles": "O=C(O)[C@H](Cc1ccc(O)cc1)NC(=O)[C@@H]1CCCN1", "note": "(plate: PM7)", "respiration area under curve": "11800 (active)"}
{"smiles": "CC(C)C[C@@H](N)C(=O)NCC(=O)O", "note": "(plate: PM8)", "respiration area under curve": "0 (inactive)"}
{"smiles": "CSCC[C@H](N)C(=O)N[C@@H](CCC(=O)O)C(=O)O", "note": "(plate: PM7)", "respiration area under curve": "1490 (inactive)"}
{"smiles": "CC(C)C[C@@H](N)C(=O)N[C@@H](Cc1ccc(O)cc1)C(=O)O", "note": "(plate: PM8)", "respiration area under curve": "21.2 (inactive)"}
{"smiles": "C[C@H](N)C(=O)N[C@@H](C)C(=O)N[C@@H](C)C(=O)O", "note": "(plate: PM8)", "respiration area under curve": "8340 (active)"}
{"smiles": "C[C@H](NC(=O)[C@@H](N)Cc1ccc(O)cc1)C(=O)O", "note": "(plate: PM7)", "respiration area under curve": "10300 (active)"}
